Screening results as filed in PubChem BioAssay.
This is a sample that favours compounds with a hit; in the whole collection about 11% have one here.
JMJD2A Tudor inh = JMJD2A Tudor domain (human) inhibition. O75164. AlphaScreen JMJD2A-Tudor / H3K4me3 peptide binding. Potency, µM (highest dose often 114 µM), actives largely listed as inhibitors. 390,000 compounds, 4.4% hits. AID 504339; note: nearly all actives have a fitted effect of over 50% in size
BAZ2B block = blocks human BAZ2B. Potency, µM (doses to about 114 µM), most hits filed as inhibitors. 360,000 compounds, 4.4% hits. Q9UIF8. AlphaScreen BAZ2B-H3K14Ac peptide displacement; note: nearly all actives have a fitted effect of over 60% in size
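Protein-peptide AlphaScreen: BAZ2B 50 nM, b-H3K14Ac 50 nM, 1x PBS pH 7.4 + 0.01% Tween-20. Preincubation 30 min RT; cpd 30 min RT (top 110 uM); beads 20 min RT, light-protected.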
G9a inh = G9a (human) methyltransferase inhibition. Q96KQ7. G9a H3K9 monomethylation, AlphaScreen, 2 h. Potency, µM (titrated, usually from 102 µM), actives largely listed as inhibitors. 350,000 compounds, 8.8% hits; note: nearly all actives have a fitted effect of over 75% in size
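AlphaScreen read-out: biotin-H3K9 peptide (500 nM) methylation by 20 nM enzyme with 20 uM SAM, 2 h at room temperature after 15 min compound preincubation; anti-monomethyl H3K9 antibody plus donor/acceptor beads, 10 min dark.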
L3MBTL1 inh = blocks human L3MBTL1; Potency, µM (highest dose often 57.1 µM), usual class: inhibitors; AlphaScreen L3MBTL1–H3K9me1 peptide binding; Q9Y468; 230,000 compounds, 0.66% hits; note: nearly all actives have a fitted effect of over 60% in size
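L3MBTL1 (50 nM) pre-complexed 30 min with biotinylated H3(1-15)K9me1 peptide (75 nM), then compounds added for 30 min at room temperature; AlphaScreen streptavidin donor/nickel chelate acceptor beads (10 ug/mL final) read after 30 min dark incubation.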
HP1b chromo inh = blocks HP1-beta chromodomain binding to methylated histone tails. AlphaScreen HP1-beta / biotin-H3K9me3 peptide binding. AID 540317. Potency, µM (series often up to 114 µM), most hits filed as inhibitors. P83916. 390,000 compounds, 0.56% hits; note: nearly all actives have a fitted effect of over 70% in size
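AlphaScreen: HP1-beta (50 nM) preformed 30 min with biotin-H3(1-18)K9me3 peptide (50 nM) in PBS pH 7.4, 0.01% Tween-20. Compound added for 30 min at RT, then streptavidin donor/nickel chelate acceptor beads (10 ug/mL) for 30 min.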
Large screens that a line does not name were inactive. Calls come from the whole dose curve; as a rule, active = well fitted inhibition curve with a large enough effect; inconclusive = small, poorly fitted or top-dose-only effect; inactive = no such curve, though single readings can be large or run the other way.

CCC1(c2ccccc2)NC(=O)N(CC(=O)Nc2cc(Cl)ccc2N2CCOCC2)C1=O (stereo not given)	G9a inh 35µM
C=CCNC(=S)NNC(=O)COc1ccc2cc(Br)ccc2c1	none
Cc1ccc(CNC(=O)c2ccc(OCC(C)C)cc2)n1C	JMJD2A Tudor inh inconclusive, G9a inh 44.7µM (no result: L3MBTL1 inh)
COc1ccc(C(=O)NCC(c2ccc(N(C)C)cc2)N2CCc3ccccc32)cc1OC (stereo not given)	JMJD2A Tudor inh 20µM, BAZ2B block 20µM, G9a inh 25µM, HP1b chromo inh inconclusive (no result: L3MBTL1 inh)
CCOC(=O)c1cc2c(=O)n3ccccc3nc2n(Cc2ccco2)c1=NC(=O)c1c(F)cccc1Cl	none (no result: L3MBTL1 inh)
Cc1c(Cl)c(-c2n[nH]c(=S)n2-c2ccc(F)cc2)nn1C	JMJD2A Tudor inh 45µM, G9a inh inconclusive
Cc1cc(CNC(=O)CC2C(=O)NCCN2CC(c2ccccc2)c2ccccc2)on1 (stereo not given)	none (no result: G9a inh)
COc1ccc(CN=Cc2[nH]c3ccc(Br)c(Cl)c3c2O)cc1	JMJD2A Tudor inh inconclusive, BAZ2B block 45µM, G9a inh 4µM, HP1b chromo inh inconclusive
CCOC(=O)C1(CCOc2ccccc2)CCN(Cc2ccc(OC)c(O)c2)CC1	none (no result: G9a inh)
CC(=O)C1=C(C)NC(SCC(=O)c2ccccc2)=C(C#N)C1CC(C)C (stereo not given)	JMJD2A Tudor inh 56µM, BAZ2B block inconclusive, G9a inh inconclusive (no result: L3MBTL1 inh)
O=C1CCCC2=C1C(c1ccncc1)n1c(nc3ccccc31)N2 (stereo not given)	JMJD2A Tudor inh 56µM (no result: G9a inh)
CN(C)C=NC(=O)c1cn(-c2ccc(F)cc2)c(=O)c2ccccc12	none
Cc1ncc(C[n+]2csc(CCOC(=O)CC3C4CC5CC(C4)CC3C5)c2C)c(N)n1 (stereo not given)	G9a inh 50µM
O=C(COCc1cc(-c2ccc3c(c2)OCO3)on1)NCc1ccc(F)cc1	none (no result: L3MBTL1 inh)
CC(C)C(=O)NC(c1ccco1)c1ccc2cccnc2c1O (stereo not given)	JMJD2A Tudor inh 79µM, L3MBTL1 inh inconclusive (no result: BAZ2B block)
Cn1c(C(=O)NCCc2ccccc2)cc2sc(Cl)cc21	none (no result: L3MBTL1 inh)
CCOc1ccc(CC(=O)Nc2c(C(=O)Nc3ccc(OC)cc3OC)oc3ccccc23)cc1	none (no result: L3MBTL1 inh)
Cc1ccc(Cl)cc1-n1c(=O)c2sc3ccccc3c2n(CC(=O)NC2CCCCC2)c1=O	none (no result: L3MBTL1 inh)
CCN(CC)c1ccc(CNCc2cccs2)cc1	JMJD2A Tudor inh inconclusive, BAZ2B block 50.1µM, G9a inh inconclusive
CNc1cc([N+](=O)[O-])ccc1N/C=C/C(=O)c1ccc2c(c1)OCO2	none
Cc1nc2ccccc2c(=O)n1-c1ccc(NC(=O)c2ccccc2[N+](=O)[O-])cc1	none (no result: L3MBTL1 inh)
CC(=O)Nc1cccc(S(=O)(=O)Nc2ccc(C)c(C)c2)c1	none (no result: BAZ2B block, G9a inh, L3MBTL1 inh, HP1b chromo inh)
Oc1cccc(/C=N/n2c(C3CCCCC3)n[nH]c2=S)c1	JMJD2A Tudor inh 32µM, G9a inh 2µM (no result: L3MBTL1 inh)
Cc1ccc2nc(-c3ccc(Cl)c(NC(=O)c4ccc5c(c4)OCCO5)c3)oc2c1	none (no result: L3MBTL1 inh)
CC(C)(C)NC(=O)COc1ccc(CNCc2ccccn2)cc1	JMJD2A Tudor inh 56µM, BAZ2B block 50µM, L3MBTL1 inh inconclusive (no result: G9a inh)
O=C(c1cccc(F)c1)N1CCCC(C(=O)N2CCCCC2)C1 (stereo not given)	none (no result: L3MBTL1 inh)
COc1ccc(CCNC(=O)c2ccc(OCC(=O)N3CCOCC3)c(OC)c2)cc1	G9a inh 8.91µM
c1cncc(CNc2ncnc3ccc(-c4ccco4)cc23)c1	G9a inh inconclusive (no result: JMJD2A Tudor inh, HP1b chromo inh)
Cc1ccc(OCCn2cnc3c2c(=O)n(C)c(=O)n3C)cc1	G9a inh 45µM (no result: L3MBTL1 inh)
CCOC(=O)c1[nH]c2ccc(OC)cc2c1NC(=O)C(C)N1CCSCC1 (stereo not given)	G9a inh inconclusive (no result: JMJD2A Tudor inh, BAZ2B block, HP1b chromo inh)
S=C(Nc1ccc2nccnc2c1)N1CCOCC1	G9a inh 45µM, L3MBTL1 inh inconclusive
Cc1ccc(-c2cc(C(=O)N3CCN(S(=O)(=O)c4ccc(Br)s4)CC3)[nH]n2)cc1C	none (no result: L3MBTL1 inh)
CCCCn1c(N)c(N(CC(C)C)C(=O)C(C)SCc2nc3sc(C)c(C)c3c(=O)[nH]2)c(=O)[nH]c1=O (stereo not given)	G9a inh 35µM
